Data on 23 targets can be found in the supplement of paper PMC11001985.

A number with no mark means an inactive call.

Sequence of UniProt Q9BVK6 (Q9BVK6 whole entry): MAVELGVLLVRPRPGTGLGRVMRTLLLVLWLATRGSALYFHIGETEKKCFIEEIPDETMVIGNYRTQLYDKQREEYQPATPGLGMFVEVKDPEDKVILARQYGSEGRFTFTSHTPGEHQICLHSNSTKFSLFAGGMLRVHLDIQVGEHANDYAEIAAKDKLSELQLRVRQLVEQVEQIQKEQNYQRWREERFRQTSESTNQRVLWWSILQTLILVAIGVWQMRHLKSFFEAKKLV
Sequence of UniProt P18859 (P18859 whole entry): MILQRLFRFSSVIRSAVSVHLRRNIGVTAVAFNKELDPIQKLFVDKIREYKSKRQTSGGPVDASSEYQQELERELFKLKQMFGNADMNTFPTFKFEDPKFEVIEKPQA
Sequence of UniProt P26006 (P26006 whole entry): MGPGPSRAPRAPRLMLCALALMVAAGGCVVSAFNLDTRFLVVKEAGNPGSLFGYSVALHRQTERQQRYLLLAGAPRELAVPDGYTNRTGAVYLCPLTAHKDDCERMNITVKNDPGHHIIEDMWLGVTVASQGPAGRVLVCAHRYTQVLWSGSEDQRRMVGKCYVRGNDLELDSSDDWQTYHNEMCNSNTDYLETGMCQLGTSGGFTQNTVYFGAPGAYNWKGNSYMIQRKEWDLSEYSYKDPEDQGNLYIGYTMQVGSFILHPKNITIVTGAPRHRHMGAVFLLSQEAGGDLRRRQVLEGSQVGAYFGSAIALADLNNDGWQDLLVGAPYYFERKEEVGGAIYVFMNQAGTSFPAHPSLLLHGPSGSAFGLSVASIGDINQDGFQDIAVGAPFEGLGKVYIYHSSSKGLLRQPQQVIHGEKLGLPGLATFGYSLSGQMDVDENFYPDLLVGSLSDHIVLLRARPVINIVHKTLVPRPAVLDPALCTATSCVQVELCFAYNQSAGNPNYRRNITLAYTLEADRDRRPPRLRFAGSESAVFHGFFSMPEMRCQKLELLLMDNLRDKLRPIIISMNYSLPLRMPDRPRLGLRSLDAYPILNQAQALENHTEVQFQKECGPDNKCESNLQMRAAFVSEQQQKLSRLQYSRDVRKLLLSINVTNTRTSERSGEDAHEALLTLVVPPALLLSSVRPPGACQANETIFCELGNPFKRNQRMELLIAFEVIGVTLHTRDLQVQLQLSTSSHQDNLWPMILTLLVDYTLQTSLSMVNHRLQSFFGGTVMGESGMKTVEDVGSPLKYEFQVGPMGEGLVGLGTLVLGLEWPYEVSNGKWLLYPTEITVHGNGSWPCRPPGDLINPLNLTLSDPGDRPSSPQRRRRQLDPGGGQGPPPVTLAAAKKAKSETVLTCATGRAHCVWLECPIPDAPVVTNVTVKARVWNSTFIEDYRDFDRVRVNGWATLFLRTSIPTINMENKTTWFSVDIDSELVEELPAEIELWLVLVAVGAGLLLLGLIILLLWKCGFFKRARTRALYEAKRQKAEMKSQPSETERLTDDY
Sequence of UniProt O43854 (O43854 whole entry): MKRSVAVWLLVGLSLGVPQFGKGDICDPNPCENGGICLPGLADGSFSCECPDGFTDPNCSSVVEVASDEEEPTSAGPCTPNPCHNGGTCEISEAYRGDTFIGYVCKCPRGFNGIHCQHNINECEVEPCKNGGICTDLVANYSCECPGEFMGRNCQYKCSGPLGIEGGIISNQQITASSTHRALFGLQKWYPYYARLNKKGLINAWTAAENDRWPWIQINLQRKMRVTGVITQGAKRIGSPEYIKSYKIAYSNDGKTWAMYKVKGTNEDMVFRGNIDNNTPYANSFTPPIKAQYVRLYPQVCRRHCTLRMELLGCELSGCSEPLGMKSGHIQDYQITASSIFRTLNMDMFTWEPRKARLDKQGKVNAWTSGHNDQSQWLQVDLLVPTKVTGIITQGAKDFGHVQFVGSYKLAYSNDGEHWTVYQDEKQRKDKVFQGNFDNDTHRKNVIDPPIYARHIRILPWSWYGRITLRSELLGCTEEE
Sequence of UniProt P11717 (P11717 whole entry): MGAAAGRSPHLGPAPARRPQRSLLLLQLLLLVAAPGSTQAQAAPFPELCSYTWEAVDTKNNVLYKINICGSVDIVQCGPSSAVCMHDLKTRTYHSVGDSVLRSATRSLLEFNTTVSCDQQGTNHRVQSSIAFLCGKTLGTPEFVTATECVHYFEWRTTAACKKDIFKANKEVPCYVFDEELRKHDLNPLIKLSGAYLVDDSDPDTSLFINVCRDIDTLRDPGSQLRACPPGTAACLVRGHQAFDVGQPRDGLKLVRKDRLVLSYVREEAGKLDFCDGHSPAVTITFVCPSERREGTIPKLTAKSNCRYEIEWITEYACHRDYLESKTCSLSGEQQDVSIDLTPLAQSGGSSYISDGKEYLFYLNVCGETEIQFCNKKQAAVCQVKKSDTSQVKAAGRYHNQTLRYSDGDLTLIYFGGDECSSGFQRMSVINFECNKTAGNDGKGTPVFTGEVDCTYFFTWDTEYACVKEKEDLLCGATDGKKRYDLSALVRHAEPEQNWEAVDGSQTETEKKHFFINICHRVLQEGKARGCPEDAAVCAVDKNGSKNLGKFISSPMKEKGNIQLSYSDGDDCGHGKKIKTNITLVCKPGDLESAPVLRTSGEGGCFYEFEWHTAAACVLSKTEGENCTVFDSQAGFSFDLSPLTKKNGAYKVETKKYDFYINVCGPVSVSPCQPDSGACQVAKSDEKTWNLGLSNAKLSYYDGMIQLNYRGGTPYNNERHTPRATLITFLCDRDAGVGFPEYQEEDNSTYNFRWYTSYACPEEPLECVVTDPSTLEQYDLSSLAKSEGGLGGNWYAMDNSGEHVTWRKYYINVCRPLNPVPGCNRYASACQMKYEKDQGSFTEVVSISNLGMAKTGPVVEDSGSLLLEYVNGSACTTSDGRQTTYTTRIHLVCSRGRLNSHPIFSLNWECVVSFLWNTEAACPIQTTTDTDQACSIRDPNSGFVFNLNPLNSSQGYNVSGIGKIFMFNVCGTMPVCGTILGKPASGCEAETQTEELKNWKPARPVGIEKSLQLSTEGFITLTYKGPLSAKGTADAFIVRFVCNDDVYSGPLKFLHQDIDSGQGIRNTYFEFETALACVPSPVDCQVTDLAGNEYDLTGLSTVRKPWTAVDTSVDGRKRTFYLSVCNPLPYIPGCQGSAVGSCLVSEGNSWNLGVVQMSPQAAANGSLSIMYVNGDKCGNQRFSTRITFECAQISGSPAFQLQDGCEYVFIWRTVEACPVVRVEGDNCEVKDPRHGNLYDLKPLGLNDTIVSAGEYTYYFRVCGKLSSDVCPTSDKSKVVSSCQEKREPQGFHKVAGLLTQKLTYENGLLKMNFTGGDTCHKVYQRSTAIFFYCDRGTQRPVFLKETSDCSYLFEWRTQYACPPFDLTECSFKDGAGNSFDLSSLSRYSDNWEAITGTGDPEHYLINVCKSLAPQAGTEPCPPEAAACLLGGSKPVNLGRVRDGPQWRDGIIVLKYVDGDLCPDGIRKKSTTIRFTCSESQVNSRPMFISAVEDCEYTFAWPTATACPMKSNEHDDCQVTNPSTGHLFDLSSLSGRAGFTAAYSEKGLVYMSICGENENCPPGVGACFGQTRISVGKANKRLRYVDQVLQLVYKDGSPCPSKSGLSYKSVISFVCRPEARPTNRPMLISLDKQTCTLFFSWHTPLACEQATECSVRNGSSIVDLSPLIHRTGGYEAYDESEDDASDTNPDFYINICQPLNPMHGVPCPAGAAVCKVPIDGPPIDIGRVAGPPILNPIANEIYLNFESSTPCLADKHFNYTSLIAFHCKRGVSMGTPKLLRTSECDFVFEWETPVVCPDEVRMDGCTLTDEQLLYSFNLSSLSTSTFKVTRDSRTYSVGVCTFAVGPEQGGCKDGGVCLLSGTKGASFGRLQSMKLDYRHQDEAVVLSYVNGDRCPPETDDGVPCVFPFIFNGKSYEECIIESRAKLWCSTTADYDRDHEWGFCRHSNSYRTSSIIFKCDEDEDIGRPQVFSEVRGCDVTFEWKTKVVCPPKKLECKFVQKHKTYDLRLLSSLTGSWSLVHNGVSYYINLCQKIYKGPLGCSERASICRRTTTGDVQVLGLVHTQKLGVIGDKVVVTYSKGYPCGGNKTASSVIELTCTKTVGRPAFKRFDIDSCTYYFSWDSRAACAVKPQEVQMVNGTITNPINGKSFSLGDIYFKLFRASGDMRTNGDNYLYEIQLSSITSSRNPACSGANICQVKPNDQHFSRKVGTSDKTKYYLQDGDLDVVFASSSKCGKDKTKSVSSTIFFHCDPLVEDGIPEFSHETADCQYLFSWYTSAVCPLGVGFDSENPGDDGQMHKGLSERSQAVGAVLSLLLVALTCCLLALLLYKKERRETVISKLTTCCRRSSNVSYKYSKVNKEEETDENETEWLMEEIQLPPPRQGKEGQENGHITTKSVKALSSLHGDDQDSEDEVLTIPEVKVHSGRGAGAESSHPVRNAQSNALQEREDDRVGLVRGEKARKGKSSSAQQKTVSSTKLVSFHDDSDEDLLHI
Sequence of UniProt P31947 (P31947 whole entry): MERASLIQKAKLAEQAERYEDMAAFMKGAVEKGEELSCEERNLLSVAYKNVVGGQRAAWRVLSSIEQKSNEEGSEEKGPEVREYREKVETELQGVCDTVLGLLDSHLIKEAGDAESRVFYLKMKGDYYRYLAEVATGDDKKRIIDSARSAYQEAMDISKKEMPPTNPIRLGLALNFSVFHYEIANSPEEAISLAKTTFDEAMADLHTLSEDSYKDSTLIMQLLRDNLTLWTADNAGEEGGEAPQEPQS
Sequence of UniProt Q7Z3B1 (Q7Z3B1 whole entry, looked up): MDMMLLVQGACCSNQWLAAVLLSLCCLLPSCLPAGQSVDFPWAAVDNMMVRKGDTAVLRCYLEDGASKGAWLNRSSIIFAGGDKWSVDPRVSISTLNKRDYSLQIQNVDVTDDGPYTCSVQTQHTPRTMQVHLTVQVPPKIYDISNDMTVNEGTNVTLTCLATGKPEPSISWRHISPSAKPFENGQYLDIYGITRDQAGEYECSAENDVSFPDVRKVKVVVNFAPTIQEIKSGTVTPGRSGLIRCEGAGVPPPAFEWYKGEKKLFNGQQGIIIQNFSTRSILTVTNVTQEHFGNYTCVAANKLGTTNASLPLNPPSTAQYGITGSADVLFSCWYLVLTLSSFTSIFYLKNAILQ

Compound in the experiment: C#CCNC(=O)CCSSCCC(=O)NCCc1ccc(C=O)c(C=O)c1
The experiment in a line: lysine labeling ratio R10:1 (500 µM / 50 µM probe), SILAC-ABPP in living cells; higher = lower intrinsic lysine reactivity toward the probe, active = 2 or less. The conditions noted are these: HeLa; probe concentrations 500 vs 50 µM. Summed up: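 Each lysine carries an R value: the filtered median of MS1 peptide ratios of high probe to low probe, with the median then taken over forward and reverse replicates. These came from living SILAC light and heavy HeLa cells in PBS at room temperature labelled with an alkyne-tagged, disulfide-linked lysine probe at 500 µM or 50 µM, in forward and reverse swaps. The lysates were mixed, clicked to biotin-azide, trypsin-digested, captured on neutravidin, released by DTT, alkylated and run by LC-MS/MS on a TIMS-TOF Pro. The highest value allowed is 20.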
In the case of “ITGA3 (lysine site: K161) (UniProt P26006)”, the “lysine labeling ratio R10:1” value was 5.16.
On to “KPNB1 (lysine site: K376) (UniProt Q14974)”, for which the “lysine labeling ratio R10:1” value is 2.54.
As for “TGFBR3 (lysine site: K686) (UniProt Q03167)”, the figure is 1.81 (active); as for “RPS3 (lysine site: K75) (UniProt P23396)”, 2.68; as for UniProt P18859 (lysine site: K105), 3.04.
The value for “CD44 (lysine site: K158) (UniProt P16070)” was 4.38; that for “IGF2R (lysine site: K1576) (UniProt P11717)” was 0.605 (active); that for “TMED9 (lysine site: K160) (UniProt Q9BVK6)” was 5.13.
As to “SMOC1 (lysine site: K223) (UniProt Q9H4F8)”, the “lysine labeling ratio R10:1” value was 4.99.
Take UniProt P25705 (lysine site: K434): the “lysine labeling ratio R10:1” value is 1.73 (active).
In the case of UniProt P62899 (lysine site: K75), the “lysine labeling ratio R10:1” value was 2.92.
As to “EEA1 (lysine site: K583) (UniProt Q15075)”, the “lysine labeling ratio R10:1” value was 3.77.
As for “ANPEP (lysine site: K205) (UniProt P15144)”, the figure is 2.56; as for “EPHA2 (lysine site: K476) (UniProt P29317)”, 3.45; as for “TMED9 (lysine site: K71) (UniProt Q9BVK6)”, 5.82.
Consider “IGF1R (lysine site: K892) (UniProt P08069)”, for which the “lysine labeling ratio R10:1” value is 3.9.
As for “NEGR1 (lysine site: K231) (UniProt Q7Z3B1)”, the figure is 0.868 (active).
Consider “ICAM1 (lysine site: K359) (UniProt P05362)”, for which the “lysine labeling ratio R10:1” value was 3.71.
Turning to “FRAS1 (lysine site: K2523) (UniProt Q86XX4)”, the “lysine labeling ratio R10:1” value was 2.03.
Take SFN (lysine site: K77) (UniProt P31947): the “lysine labeling ratio R10:1” value was 3.35.
Turning to “LRP1 (lysine site: K646) (UniProt Q07954)”, the “lysine labeling ratio R10:1” value was 1.92 (active).
The value for UniProt P62987 (lysine site: K93) was 5.44; that for “EDIL3 (lysine site: K263) (UniProt O43854)” was 2.69.
